# Records with an inconclusive call do not appear. Unmarked numbers belong to inactive results. Active and inactive are the calls of the source. Calls follow the shape of the full dose curve.
# Assay: qHTS assay for small molecule disruptors of the mitochondrial membrane potential - cell viability (AID 720634); also: nearly all actives have a fitted effect of over 20% in size;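 as to activity change, negative = cytotoxicity: human HepG2 liver cancer cells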
# Details: HepG2 viability, ATP luminescence (CellTiter-Glo), 1 h; series mostly up to 83.2 µM; activity change, negative = cytotoxicity: at the top concentration
# Source text: U.S. Tox21 Program National Center for Advancing Translational Sciences [NCATS] NIH Chemical Genomics Center [NCGC] U.S. Environmental Protection Agency [EPA] National Institutes of Environmental Health Sciences [NIEHS] National Toxicology Program [NTP] U.S. Food and Drug Administration [FDA] Tox21 Assay Overview: Mitochondrial membrane potential (MMP), one of the parameters for mitochondrial function, is generated by mitochondrial electron transport chain that creates an electrochemical gradient by a series of redox reactions. This gradient drives the synthesis of ATP, a crucial molecule for various cellular processes. Measuring MMP in living cells is commonly used to assess the effect of chemicals on mitochondrial function; decreases in MMP can be detected using lipophilic cationic fluorescent dyes. […] The dye accumulates in the mitochondria of healthy cells as aggregates, with red fluorescence. The mitochondrial potential decreases and the dye could not accumulate in the mitochondria and remains in the cytoplasm in monomers, with green fluorescence. In addition to the mitochondrial potential assay, these cells were also used to test the cytotoxicity by determining the cell viability in the culture based on the quantitation of ATP present. The cytotoxicity was measured in the same assay well of MMP assay.
# Tox21 Assay Protocol Summary: 2,000 HepG2 cells in 5 uL/well were dispensed into black, clear-bottom 1536-well plates using a Multidrop Combi (Thermo Scientific) dispenser. The assay plates were incubated for an overnight at 37 C to allow cells to attach to the wells, followed by the transfer of 23 nL compound or DMSO vehicle by a pin tool (Kalypsys). The plates were incubated for 1 hr at 37 C and 5% CO2, followed by the addition of 5 uL of 2X m-MPI dye into each well using Flying Reagent Dispenser (Aurora Discovery) and then CellTiter-Glo reagent was added at 4 uL/well and incubated 30 min at room temperature. Then luminescence intensity was quantified on a ViewLux CCD-based plate reader.
# % is scaled to controls: 0 for no effect and ±100 for the full control effect; potency is read from the fitted curve at half-maximal effect.
SMILES,"activity change, negative = cytotoxicity",Potency
C=C1c2c(Cl)ccc(O)c2C(O)=C2C(=O)[C@]3(O)C(O)=C(C(N)=O)C(=O)[C@@H](N(C)C)[C@@H]3[C@@H](O)[C@H]12,-13.2% [at 39.1 µM],–
c1ccc2c(c1)Sc1ccccc1N2CCN1CCCC1,5.88%,–
CCOC(=O)[C@H](CCc1ccccc1)N[C@H]1CCCN2CCC[C@@H](C(=O)O)N2C1=O,5.83%,–
CCOC(=O)[C@H](CCc1ccccc1)N[C@@H](C)C(=O)N1CC2(C[C@H]1C(=O)O)SCCS2,-6.78%,–
c1ccc2cc(C3=NCCN3)ccc2c1,-4.67%,–
CC(O)CN(C)C (stereo not given),9.19%,–
CN1CCN(CCCN2c3ccccc3Sc3ccccc32)CC1,5.02%,–
[O]=[Bi][O]C(=O)[O][Bi]=[O],-3.22%,–
CC1(C)N=C(N)N=C(N)N1c1ccc(Cl)cc1,-1.96%,–
Cc1cc(C(=O)NNCc2ccccc2)no1,23.4% [at 39.1 µM],–
CC(=O)N[C@@H]([C@@H](O)[C@H](O)[C@H](O)CO)[C@@H](O)CC(=O)C(=O)O,4.07%,–
C=C1CC[C@@H]2[C@](C)(CO)[C@H](O)CC[C@@]2(C)[C@@H]1C/C=C1/C(=O)OC[C@H]1O,17%,–
COc1cc2c(cc1OC)[C@@H](c1ccccc1)CN(C)CC2,16.1%,–
CC(C)Cc1ccc([C@@H](C)C(=O)NS(C)(=O)=O)cc1,-6.83%,–
CCCCC[C@H](O)/C=C/[C@H]1[C@H](O)CC(=O)[C@@H]1CCCCCCC(=O)O,-5.69% [at 39.1 µM],–
CCCCCCCCCCCCCCCCCCCCCCO,5.01%,–
NC[C@@H]1O[C@H](O[C@H]2[C@@H](O)[C@H](O[C@@H]3[C@@H](O)[C@H](N)C[C@H](N)[C@H]3O[C@H]3O[C@H](CN)[C@@H](O)[C@H](O)[C@H]3N)O[C@@H]2CO)[C@H](N)[C@@H](O)[C@@H]1O,5.28%,–
O=C(CO)[C@@H](O)[C@H](O)[C@@H](O)C(=O)O,19.3%,–
C[C@@H]1CCC2[C@@H](C)[C@@H](O)O[C@@H]3O[C@@]4(C)CC[C@@H]1[C@@]23OO4 (stereo not given in full),-7.41%,–
CC(C)CN(C[C@@H](O)[C@H](Cc1ccccc1)NC(=O)O[C@H]1CO[C@H]2OCC[C@H]21)S(=O)(=O)c1ccc(N)cc1,-10.7%,–

SMILES,"activity change, negative = cytotoxicity",Potency
C/C=C1\NC(=O)[C@H]2CSSCC/C=C/[C@H](CC(=O)N[C@H](C(C)C)C(=O)N2)OC(=O)C(C(C)C)NC1=O (stereo not given in full),7.38%,–
CCCCCCCCCCCCOCCCN,11.4%,–
CN(C)C=Nc1c(I)cc(I)c(CCC(=O)O)c1I,-5.2%,–
C[C@]12CC[C@@H]3c4ccc(OS(=O)(=O)O)cc4CC[C@H]3[C@@H]1CCC2=O,63.8%,–
CN1[C@@H]2CC[C@H]1CC(OC(c1ccccc1)c1ccccc1)C2 (stereo not given in full),–,inactive
C[C@]12CC[C@@H]3c4ccc(OC(=O)c5ccccc5)cc4CC[C@H]3[C@@H]1CC[C@@H]2O,-16.9%,–
CC(=O)O[C@H]1CC[C@@]2(C)C(=CC[C@@H]3[C@@H]2CC[C@]2(C)C(c4cccnc4)=CC[C@@H]32)C1,-4.34%,–
CC(O)[C@H]1CC[C@H]2[C@@H]3CC[C@@H]4C[C@@H](O)CC[C@]4(C)[C@H]3CC[C@]12C (stereo not given in full),7.47%,–
CCCCCCCCCCCCCCCC(=O)OC[C@@H](O)[C@H]1OC[C@H](O)[C@H]1O,8.76%,–
O=C(Cc1cccs1)N[C@@H]1C(=O)N2C(C(=O)[O-])=C(C[n+]3ccccc3)CS[C@H]12,-1.6%,–
C=CC[C@@H]1/C=C(\C)C[C@H](C)C[C@H](OC)[C@H]2O[C@@](O)(C(=O)C(=O)N3CCCC[C@H]3C(=O)O[C@H](/C(C)=C/[C@@H]3CC[C@@H](O)[C@H](OC)C3)[C@H](C)[C@@H](O)CC1=O)[C@H](C)C[C@@H]2OC,-2.53%,–
CC(C)c1nc(N(C)S(C)(=O)=O)nc(-c2ccc(F)cc2)c1/C=C/C(O)CC(O)CC(=O)O (stereo not given),-6.49%,–
O=C(CCCN1CCC(n2c(=S)[nH]c3ccccc32)CC1)c1ccc(F)cc1,-5.62%,–
CCOc1ccc(N=C(C)Nc2ccc(OCC)cc2)cc1,9.29%,–
O=C(O)CO.[NH2-].[NH2-].[Pt+2],3.87%,–
COC(=O)[C@@H](N)CS,-7.88%,–
CCCCC/C=C\CCC(=O)N[C@H]1[C@H](Oc2c3cc4cc2Oc2ccc(cc2Cl)[C@@H](O[C@@H]2O[C@H](CO)[C@@H](O)[C@H](O)[C@H]2NC(C)=O)[C@@H]2NC(=O)[C@H](NC(=O)[C@@H]4NC(=O)[C@H]4NC(=O)[C@@H](Cc5ccc(c(Cl)c5)O3)NC(=O)[C@H](N)c3ccc(O)c(c3)Oc3cc(O)cc4c3)c3ccc(O)c(c3)-c3c(O[C@H]4O[C@H](CO)[C@@H](O)[C@H](O)[C@@H]4O)cc(O)cc3[C@@H](C(=O)O)NC2=O)O[C@H](CO)[C@@H](O)[C@@H]1O,4.4% [at 39.1 µM],–
CN(C)CCOc1ccccc1Cc1ccccc1 (tested in a mixture with another compound),-5.11%,–
CCC(=O)OCC(=O)[C@@]1(OC(=O)CC)[C@@H](C)C[C@H]2[C@@H]3CCC4=CC(=O)C=C[C@]4(C)[C@@]3(F)[C@@H](O)C[C@@]21C,-9.27%,–
CN(C)C(=O)CCSC(SCCC(=O)O)c1cccc(/C=C/c2ccc3ccc(Cl)cc3n2)c1 (stereo not given),–,29.8 µM (active)
